According to the supplement of paper PMC11172423:
Unmarked numbers belong to inactive results.

Test system: Falciformispora senegalensis CBS197.79
Assay: growth relative to untreated control; higher = less inhibition, active = 20 or less
In short: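 Growth was expressed as metabolic activity relative to the untreated growth control, with both corrected using a blank of medium plus dye. Hyphal fragments of M. mycetomatis MM55 or F. senegalensis CBS197.79 were suspended to 68–72% transmission at 660 nm in colourless RPMI 1640 containing L-glutamine and MOPS. In 96-well plates they were exposed to compound at 100 or 25 µM for 7 days at 37 °C, and viability was read with MTS (2 h, 490 nm) or resazurin (600 nm).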

SMILES | growth (25 µM) | growth (100 µM)
CNC(=O)Oc1ccccc1OC(C)C | 92.8% | 97.7%
COc1ccc(Cc2nccc3cc(OC)c(OC)cc23)cc1OC | 110% | 104%
O=[N+]([O-])/C=C1\NCCCS1 | 86.4% | 93.8%
O=[N+]([O-])/N=C1\NCCN1Cc1ccc(Cl)nc1 | 90.2% | 86.5%
Cc1nc(N(C)C)nc(OC(=O)N(C)C)c1C | 86.3% | 87.9%
COc1ccc(CCN2CCC(Nc3nc4ccccc4n3Cc3ccc(F)cc3)CC2)cc1 | 12.9% (active) | 15% (active)
CC(F)c1ncnc(NCCc2ccc(OC(F)(F)F)cc2)c1Cl (centres undefined) | 90.5% | 82.9%
CNCCn1c(Nc2cc(Cl)cc(C(F)(F)F)c2)nc2cnc(NC3CC(F)(F)C3)cc21 | 69% | 26.2%
CNC(=O)Oc1cccc2ccccc12 | 99.6% | 108%
CC[C@H](C)[C@H]1O[C@]2(C=C[C@@H]1C)C[C@@H]1C[C@@H](C/C=C(\C)[C@@H](O[C@H]3C[C@H](OC)[C@@H](O[C@H]4C[C@H](OC)[C@@H](O)[C@H](C)O4)[C@H](C)O3)[C@@H](C)/C=C/C=C3\CO[C@@H]4[C@H](O)C(C)=C[C@@H](C(=O)O1)[C@]34O)O2.CO[C@H]1C[C@H](O[C@H]2[C@H](C)O[C@@H](O[C@@H]3/C(C)=C/C[C@@H]4C[C@@H](C[C@]5(C=C[C@H](C)[C@@H](C(C)C)O5)O4)OC(=O)[C@@H]4C=C(C)[C@@H](O)[C@H]5OC/C(=C\C=C\[C@@H]3C)[C@]54O)C[C@@H]2OC)O[C@@H](C)[C@@H]1O | 92.5% | 90%
CN1COCN(Cc2cnc(Cl)s2)/C1=N/[N+](=O)[O-] | 93% | 86.8%
CN(C)[C@@H]1C(=O)C(C(N)=O)=C(O)[C@@]2(O)C(O)=C3C(=O)c4c(O)cccc4[C@@](C)(O)[C@H]3C[C@@H]12 | 99.7% | 94.1%
C[C@@H]1C[C@@H]([C@H](O)CC2CC(=O)NC(=O)C2)C(=O)[C@@H](C)C1 | 101% | 101%
CCOc1ccc(C(C)(C)COCc2cccc(Oc3ccccc3)c2)cc1 | 79.4% | 39.3%
COP(=S)(OC)Oc1ccc(Sc2ccc(OP(=S)(OC)OC)cc2)cc1 | 93.4% | 92.8%
O=C(NC(=O)c1c(F)cccc1F)Nc1ccc(Cl)c(Oc2ncc(C(F)(F)F)cc2Cl)c1 | 93% | 84%
CN/C(=N/CC1CCOC1)N[N+](=O)[O-] (centres undefined) | 91.8% | 92.9%
CC1(C)CNC(=NN=C(C=Cc2ccc(C(F)(F)F)cc2)C=Cc2ccc(C(F)(F)F)cc2)NC1 | 88.7% | 107%
CN(c1cc(NC(=O)c2ccc(F)cc2)ccn1)C1CCN(Cc2cccc(F)c2)CC1 | 66% | 30.2%

SMILES | growth (25 µM) | growth (100 µM)
CN/C(=N\[N+](=O)[O-])NCc1cnc(Cl)s1 | 90.6% | 85.7%
CN1CCN(C(=O)O[C@H]2c3nccnc3C(=O)N2c2ccc(Cl)cn2)CC1 | 106% | 102%
CCOP(=S)(OCC)Oc1cc(C)nc(C(C)C)n1 | 97.9% | 88.9%
Cc1sc2c(c1C)C(c1ccc(Cl)cc1)=N[C@@H](CC(=O)OC(C)(C)C)c1nnc(C)n1-2 | 101% | 97.4%
CC1(C)C(C=C(Cl)Cl)C1C(=O)OCc1cccc(Oc2ccccc2)c1 (centres undefined) | 70.4% | 98.3%
C[C@@H]1O[C@@H](O[C@@H]2C=C3CC[C@@H]4[C@H](CC[C@]5(C)[C@@H](c6ccc(=O)oc6)CC[C@]45O)[C@@]3(C)CC2)[C@H](O)[C@H](O)[C@H]1O | 99.3% | 104%
COC(C)(C)CCCC(C)C/C=C/C(C)=C/C(=O)OC(C)C (centres undefined) | 89.3% | 97.8%
CC(C)(C#N)NC(=O)c1cc(Cl)cc(Cl)c1NC(=O)c1cc(Cl)nn1-c1ncccc1Cl | 94.4% | 94.6%
CC1(Nc2ncc3nc(Nc4cc(Cl)cc(C(F)(F)F)c4)n(C4CCNC4)c3n2)CC1 (centres undefined) | 83.5% | 52.1%
CC[C@@H]1CCC[C@H](O[C@H]2CC[C@H](N(C)C)[C@@H](C)O2)[C@@H](C)C(=O)C2=C[C@@H]3[C@@H](C=C(C)[C@@H]4C[C@@H](O[C@@H]5O[C@@H](C)[C@H](OC)[C@@H](OC)[C@H]5OC)C[C@@H]34)[C@@H]2CC(=O)O1.CC[C@@H]1CCC[C@H](O[C@H]2CC[C@H](N(C)C)[C@@H](C)O2)[C@@H](C)C(=O)C2=C[C@@H]3[C@@H](C=C[C@@H]4C[C@@H](O[C@@H]5O[C@@H](C)[C@H](OC)[C@@H](OC)[C@H]5OC)C[C@@H]34)[C@@H]2CC(=O)O1 | 78.1% | 93.3%
CN(C)CCn1c(Nc2cc(Cl)cc(C(F)(F)F)c2)nc2cnc(NC3CCC3)cc21 | 102% | 104%
CCC(CC)c1cccc(OC(=O)NC)c1.CCCC(C)c1cccc(OC(=O)NC)c1 | 98.4% | 81.9%
CCN(Cc1ccc(Cl)nc1)/C(=C/[N+](=O)[O-])NC | 95.3% | 89.6%
C=C(C)[C@H]1Cc2c(ccc3c2O[C@@H]2COc4cc(OC)c(OC)cc4[C@@H]2C3=O)O1 | 90.6% | 102%
CC1(C)C(/C=C(\Cl)c2ccc(Cl)cc2)C1C(=O)OC(C#N)c1ccc(F)c(Oc2ccccc2)c1 (centres undefined) | 74.8% | 93.3%
CC(c1ccc(C(F)(F)F)nc1)S(C)(=O)=NC#N (centres undefined) | 91.2% | 90.7%
N#Cc1nn(-c2c(Cl)cc(C(F)(F)F)cc2Cl)c(NCc2ccccn2)c1SC(F)F | 85.6% | 101%
C/C=C(\C)C(=O)O[C@H]1C[C@@H](OC(C)=O)[C@@]2(C(=O)OC)CO[C@H]3[C@@H](O)[C@@](C)([C@]45O[C@@]4(C)[C@H]4C[C@@H]5O[C@@H]5OC=C[C@@]54O)[C@H]4[C@]1(CO[C@]4(O)C(=O)OC)[C@@H]32 | 89.6% | 96.1%
